aSyn 5UTR act = Activators working through SNCA 5'UTR binding (MLPCN). 300,000 tested, 7.1% active. alpha-synuclein 5'UTR reporter, activators screen. activity score, % (tested at 7.5 µM), hits read low; in the data active means activity score below about -60%
Starred values were filed as active, the others as inactive. The list is a sample of the results.

SMILES	aSyn 5UTR act
c1ccc(CCNc2ccnc3cc4ccccc4cc23)cc1	117
C/C(=N\Nc1nc(-c2ccccc2)cs1)c1cccs1	-280*
COC(=O)c1sc(Nc2ccccc2)nc1C	-157*
Cc1ccc(/C(N)=N/OC(=O)Cc2ccccc2)cc1	-130*
CC(C)OC(=O)c1ccc(NC(=O)CSc2nc3ncccc3[nH]2)cc1	-62*
O=C(C1CC1)N1CCN(c2nc3ccccc3s2)CC1	-84*
CCC1CCCCN1C(=O)c1cc(-c2ccc(Cl)c(Cl)c2)on1 (stereo not drawn)	-94*
COc1cccc(NC(=O)C(=O)N/N=C(\C)CC(=O)Nc2ccc(NC(C)=O)cc2)c1	-196*
Clc1ccc2c(c1)C(C1=NCCN1)c1ccccc1CS2 (stereo not drawn)	79
Cc1nc2ccc(NC(=O)N(C)c3ccccc3)cc2s1	-119*
COc1ccc(NC(=O)C(=O)Nc2cccc3cccnc23)cc1OC	-114*
COc1cccc(Nc2ncnc3sccc23)c1	-118*
CCc1ccccc1NC(=O)c1ccc([N+](=O)[O-])s1	-68*
CS(=O)(=O)N1N=C(c2ccc(Br)cc2)CC1c1cccs1 (stereo not drawn)	-117*
Cn1ncc(Cl)c1C(=O)Nc1nc2ccc(Cl)cc2s1	-198*
O=C1c2ccccc2C(=O)C1c1ccc(O)cc1	-87*
C/C(CC(C)C)=N\NC(=O)Nc1ccccc1	-69*
Cc1cc(C)cc(C(=O)NC(=S)Nc2ccc(-c3cc4ccccc4oc3=O)cc2)c1	97
COc1cc(OC)cc(C(=O)Oc2ccc(/C=N/Nc3nc4ccccc4s3)cc2OC)c1	-513*
N#CCC(=O)N/N=C\c1ccccc1OC/C=C/c1ccccc1	-166*
COc1cc(SC)ccc1C(=O)Nc1ccc2c(c1)OCO2	-69*
Nc1cccc(-c2cn3cc(C(F)(F)F)cc(Cl)c3n2)c1	-100*
COc1ccccc1C(=O)N/N=C/c1cnc2ccccc2n1	-102*
O=C(Nc1ccc(-c2nc3ncccc3o2)cc1)c1ccco1	-163*
CCCCSc1nnc(-c2ccc(C)cc2)n1C	-109*
SMILES	aSyn 5UTR act
COC(=O)CCS(=O)(=O)c1nc(-c2ccccc2)cc(C(F)(F)F)n1	-73*
O=C(Nc1nc2ccccc2[nH]1)c1cccc(F)c1	-62*
CC(=O)Nc1ccc(NC(=O)c2ccccc2F)cc1	-81*
Cc1ccccc1-c1nnc(-c2cccs2)o1	-116*
CCn1nc(C(=O)Nc2ccc(C)c(C)c2)c(Cl)c1Cl	-91*
C=CC(=O)Oc1ccc(N2Cc3ccccc3C2=O)cc1	-114*
CS(=O)(=O)c1ccc2nc(NC(=O)Nc3ccccc3F)sc2c1	-109*
COCC(=O)Nc1c(C(=O)Nc2cccc(OC)c2)oc2ccccc12	-218*
COc1ccc(CCC(=O)Nc2sccc2C#N)cc1	-156*
COc1ccc(NC(=O)COc2ccc(/C=N/NC(=O)c3cccnc3)cc2OC)cc1	-105*
COc1ccc(CCNc2nnc(Sc3nnnn3-c3ccccc3)s2)cc1OC	120
CN(C)/C=N/c1c(C#N)cnn1-c1nc2ccccc2s1	-96*
CC(=O)c1c(C)[nH]c(C(=O)Nc2nc(-c3ccccc3)c(C)s2)c1C	-76*
O=C(COc1ccc2c(c1)CCC2)N1CCc2ccccc21	-123*
O=C(NCc1ccco1)c1cccc(-c2nnc(-c3ccccc3)o2)c1	-71*
CC(C)CSc1nc2ccccc2[nH]1	-95*
C/C(=N\Nc1ccc(C)c(Cl)c1)c1ccncc1	-77*
C(#CC1CCCC1)c1ccc2c(c1)COc1c3ccccc3nn1-2	-146*
Cc1cc(C)n(-c2nc(-c3ccccc3)cs2)n1	-89*
Cc1[nH]c2ccccc2c1N=Nc1cccc(C(=O)O)c1	-96*
Cc1ccc(C)c(NC(=O)Nc2ccc3c(c2)OCO3)c1	-73*
CC1CC(C)CN(C(=O)c2cc3ccccc3o2)C1 (stereo not drawn)	-70*
CCn1cc(Br)c(C(=O)Nc2cccc(SC)c2)n1	-141*
Cc1cc(Cl)ccc1OCC(=O)N1C(C)CCCC1C (stereo not drawn)	-62*
COC(=O)c1cccc(N/C=C(\[N+](=O)[O-])S(=O)(=O)c2ccccc2)c1	-62*
SMILES	aSyn 5UTR act
c1ccc2sc(NCC3CCCO3)nc2c1 (stereo not drawn)	-151*
CC(=O)Nc1ccc2cc3ccc(NC(C)=O)cc3nc2c1	-73*
O=[N+]([O-])c1cccnc1Sc1ccc(Br)cc1	49
COC(=O)c1ccc(-c2ccc(/C=N/NC(=O)Cc3nnc(N)s3)o2)cc1	-67*
Cc1ccc(NC(=O)COC(=O)COc2ccc(Cl)cc2C)c([N+](=O)[O-])c1	-65*
Cc1ccc2nc(/C(C#N)=C/c3cn[nH]c3-c3ccc(F)cc3)[nH]c2c1	-175*
O=C(NNc1nc(-c2ccccc2)cs1)c1ccc(F)cc1	76
Cc1ccc2nc(-c3cc(-c4ccccc4)no3)cn2c1	86
COc1cc(/C=N/NC(=O)COc2ccc(C)cc2)ccc1OC(=O)c1cccs1	-65*
Cn1c(/C=C/c2ccc(Br)cc2)nc2ccccc2c1=O	-171*
O=[N+]([O-])c1ccc(COc2ccccc2/C=N/O)cc1	-132*
O=C(Cc1sc(Nc2ccccc2)nc1-c1ccccc1)NCc1ccccn1	-182*
ClC1(Cl)CC1CSc1nc2ccccc2[nH]1 (stereo not drawn)	-77*
Cc1cccc(NC(=O)Nc2ccccc2)n1	-76*
COc1ccccc1C(=O)NNC(=O)c1ccc(F)cc1	-92*
Cc1nc2nc(-c3ccccc3)[nH]n2c(=O)c1C	-119*
Cc1cc(N/N=C/c2ccccc2)nc(N2CCOCC2)n1	-83*
CC1(C)NC(=O)N(CCCOc2ccc3c(c2)CCC3)C1=O	-77*
c1ccc(N2CCN(c3nc4cc5c(cc4s3)OCCO5)CC2)cc1	-157*
CCOc1ccc(-c2csc(NNC3=NCCCCC3)n2)cc1	-88*
Cc1cc(C)c2nc(N3CCCC(C(=O)NCCN4CCOCC4)C3)sc2c1 (stereo not drawn)	-74*
CC(=O)Oc1ccc(-c2csc(Nc3cccc(C)n3)n2)cc1	-250*
Cc1ccnc(NC(=O)C2CCN(S(=O)(=O)c3ccc(Cl)c(C(F)(F)F)c3)CC2)c1	-63*
COc1cccc2cc(-c3nc(-c4cccs4)cs3)c(=O)oc12	-174*
CC(=O)c1ccc(Nc2nc(C)cc(C)n2)cc1	-126*
SMILES	aSyn 5UTR act
CS(=O)(=O)c1cnc2c(-c3ccsc3)cnn2c1N	-85*
Cc1ccc(C(=O)Nc2ccc(Cl)cc2C)c(Cl)c1	-71*
CN1CCN(C(=O)c2cccc(COc3cc(Cl)ccc3Cl)c2)CC1	-164*
CCN1CCN(c2cc(C)c3cc(NC(=O)c4ccc(Br)o4)ccc3n2)CC1	-85*
Cc1ccc(NCCC(=O)c2ccc(Cl)cc2)cc1	-119*
COc1ccc(-c2nnc(SCc3ccccc3)n2N)cc1	-142*
COc1cc2nc(Nc3ccc(C)c(C)c3)nc(N)c2cc1OC	-131*
CCOC(=O)c1ccc(NC(=O)COc2ccc(CNC3CCCCC3)cc2OC)cc1	-63*
COc1ccc2c(c1)C(C)=CC(C)(C)N2S(=O)(=O)c1ccc(Br)cc1	-86*
O=C(Nc1cccc(NC(=O)c2cccs2)c1)c1ccc([N+](=O)[O-])o1	-69*
